Values joined by “and” are separate entries in the source; they are usually repeats but may differ in a detail not shown here. Equal values may be shown once. Results filed as inconclusive are left out. A call without a number means that no potency is given here. More than one record can exist for a structure, and the calls need not agree. Active and inactive are the calls of the source. Unless noted, calls follow the shape of the dose curve; as a rule, active = well fitted curve in the direction sought with a large enough effect in the repeat runs; inconclusive = weak or mixed curves; inactive = no such curve, though single readings can be large; an effect the other way counts as inactive or inconclusive.
Assays:
[1] = qHTS assay to identify small molecule agonists of the estrogen receptor alpha (ER-alpha) signaling pathway in the presence of an antagonist - cell viability counter screen (AID 1259386);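 also: cells exposed to compounds for 22 h at 37 °C before the viability read; nearly all actives have a fitted effect of over 30% in size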; also: potency is read from the fitted curve at half-maximal effect
In short: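 Read-out: CellTiter-Fluor fluorescence after 1hr reagent incubation, measured in the same wells as the luciferase readout. VM7Luc4E2 cells were exposed to 15 compound concentrations with 10.0nM ICI-182,780 for 22hr at 37C.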

[2] = biological target: Progesterone receptor (Homo sapiens) (UniProt P06401); assay: qHTS assay to identify small molecule agonists of the progesterone receptor (PR) signaling pathway (AID 1346784; calls by dose curve; also: nearly all actives have a fitted effect of over 30% in size)
Progesterone receptor (Homo sapiens), sequence (P06401 whole entry, looked up): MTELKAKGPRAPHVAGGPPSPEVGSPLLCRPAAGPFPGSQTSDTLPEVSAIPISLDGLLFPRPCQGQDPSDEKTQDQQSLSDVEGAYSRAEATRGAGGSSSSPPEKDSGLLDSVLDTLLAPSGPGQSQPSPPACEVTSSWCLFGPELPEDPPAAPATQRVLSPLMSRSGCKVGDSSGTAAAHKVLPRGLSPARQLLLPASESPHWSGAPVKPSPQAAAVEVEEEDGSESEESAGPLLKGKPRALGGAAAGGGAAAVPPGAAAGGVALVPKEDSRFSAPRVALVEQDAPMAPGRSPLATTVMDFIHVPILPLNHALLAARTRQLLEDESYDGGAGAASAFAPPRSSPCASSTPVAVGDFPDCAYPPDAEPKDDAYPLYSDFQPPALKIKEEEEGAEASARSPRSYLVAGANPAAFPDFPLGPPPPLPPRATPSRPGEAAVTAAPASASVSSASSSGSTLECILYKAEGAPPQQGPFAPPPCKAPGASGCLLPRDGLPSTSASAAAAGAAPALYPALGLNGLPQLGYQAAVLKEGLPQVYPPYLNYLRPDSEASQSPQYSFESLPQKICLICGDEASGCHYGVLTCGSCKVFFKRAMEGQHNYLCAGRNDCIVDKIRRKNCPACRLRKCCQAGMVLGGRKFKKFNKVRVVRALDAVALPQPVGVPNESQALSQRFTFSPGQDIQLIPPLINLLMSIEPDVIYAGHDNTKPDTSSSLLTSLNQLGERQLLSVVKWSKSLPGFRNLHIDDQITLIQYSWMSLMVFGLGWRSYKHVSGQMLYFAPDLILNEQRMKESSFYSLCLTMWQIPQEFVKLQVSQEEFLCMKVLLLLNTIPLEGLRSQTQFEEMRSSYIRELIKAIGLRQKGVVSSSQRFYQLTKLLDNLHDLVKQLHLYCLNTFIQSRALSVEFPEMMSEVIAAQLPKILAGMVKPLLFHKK
In short: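 Compounds were tested for PR agonism in HEK 293T cells bearing a beta-lactamase gene under UAS control. Treatment lasted 16 hr at 37C; signal came from fluorescence of a FRET substrate.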

[3] = qHTS assay to identify small molecule antagonists of the TGF-beta/Smad signaling pathway - cell viability counter screen (AID 1346824); also: nearly all actives have a fitted effect of over 50% in size
In short: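 SBE-bla HEK 293T cells were plated overnight at 37 C, then given compounds in DMSO plus TGF-beta1 (added as 0.25 ng/mL solution) for 5 hr. After the bla read, CellTiter-Glo was added to the same wells and luminescence read after 30 min at room temperature.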

[4] = qHTS assay to identify small molecule agonists of the TGF-beta/Smad signaling pathway - cell viability counter screen (AID 1346829); also: nearly all actives have a fitted effect of over 45% in size; also: potency is read from the fitted curve at half-maximal effect
In short: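 After overnight seating at 37 C and 5% CO2, reporter cells got compounds for 5 hr and FRET substrate for 2 hr; cell viability then came from CellTiter-Glo luminescence.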

[5] = qHTS assay to identify small molecule agonists of the TGF-beta/Smad signaling pathway (AID 1346859; active = well fitted activation curve with a large enough effect in the signal ratio in the repeat runs, not every such curve was filed as active; the % refers to the signal ratio; also: series mostly up to about 77 µM)
In short: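 Each well held 4,000 SBE-bla HEK 293T cells incubated overnight before compound addition; 5 hr later the cleavable FRET substrate went on for 2 hr at room temperature, and fluorescence was read at two emissions.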

[6] = biological target: Thyrotropin-releasing hormone receptor (Homo sapiens) (UniProt P34981); assay: qHTS assay to identify small molecule agonists of the thyrotropin-releasing hormone receptor (TRHR) signaling pathway (AID 1346891; calls by dose curve; also: series mostly up to about 58 µM)
Thyrotropin-releasing hormone receptor (Homo sapiens), sequence (P34981 whole entry, looked up): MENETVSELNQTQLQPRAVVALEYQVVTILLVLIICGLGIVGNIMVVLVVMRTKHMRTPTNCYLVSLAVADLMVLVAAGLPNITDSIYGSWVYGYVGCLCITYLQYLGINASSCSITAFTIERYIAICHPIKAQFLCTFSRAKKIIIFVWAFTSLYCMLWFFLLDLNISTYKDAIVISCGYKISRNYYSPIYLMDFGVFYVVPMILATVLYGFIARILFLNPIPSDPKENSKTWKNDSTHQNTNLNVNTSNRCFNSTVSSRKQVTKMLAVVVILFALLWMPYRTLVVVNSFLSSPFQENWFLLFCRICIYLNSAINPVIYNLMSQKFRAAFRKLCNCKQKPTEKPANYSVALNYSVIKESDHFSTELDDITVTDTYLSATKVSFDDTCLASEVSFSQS
In short: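 Screening of agonists relied on calcium signalling in HEK293 cells expressing human TRHR: dye loading 2 h at 37 °C preceded compound addition and a 3-min fluorescence time course.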

[7] = Human pregnane X receptor (PXR) small molecule agonists, qHTS cell viability counter screen (AID 1346977); also: nearly all actives have a fitted effect of over 50% in size; also: potency is read from the fitted curve at half-maximal effect
In short: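 Tox21 qHTS format; PXR-Luc HepG2, 2,000/well, charcoal-stripped FBS 5%. Cpd exposure 24hr. Read: CellTiter-Fluor fluorescence, multiplexed with luciferase.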

[8] = Caspase-3/7 induction in HepG2 cells by small molecules, qHTS assay (AID 1346978); also: nearly all actives have a fitted effect of over 15% in size; also: potency is read from the fitted curve at half-maximal effect
In short: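 Wild-type HepG2 cells (2,000/well) were settled 5 h at 37 C, 5% CO2, then exposed to compounds in DMSO for 17 h. Caspase-3/7 activity was read by luminescence 30 min after adding Caspase-Glo 3/7 reagent at room temperature.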

[9] = Caspase-3/7 induction in CHO-K1 cells by small molecules, qHTS cell viability counter screen (AID 1346979); also: nearly all actives have a fitted effect of over 35% in size; also: potency is read from the fitted curve at half-maximal effect
In short: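 CellTiter-Fluor viability check, qHTS format: wild-type CHO-K1, 16hr compound treatment, 1hr reagent incubation, fluorescence read.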

[10] = Caspase-3/7 induction in CHO-K1 cells by small molecules, qHTS assay (AID 1346980); also: nearly all actives have a fitted effect of over 15% in size
In short: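 Wild-type cells were seeded at 1,500 per well and settled 5 hr at 37 C, 5% CO2, then exposed to DMSO-dissolved compounds for 17 hr. Caspase-Glo 3/7 reagent was added, and luminescence was read after 30min at room temperature.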

[11] = Caspase-3/7 induction in HepG2 cells by small molecules, qHTS cell viability counter screen (AID 1346981); also: nearly all actives have a fitted effect of over 30% in size; also: potency is read from the fitted curve at half-maximal effect
In short: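 Fluorescence read-out of live-cell protease activity (CellTiter-Fluor) after 1 hr with reagent. This was measured in the same wells as the caspase-3/7 luminescence, on HepG2 cells exposed to DMSO-dissolved compounds for 16 hr at 37 C.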

[12] = biological target: Nuclear receptor subfamily 1 group I member 2 (Homo sapiens) (UniProt O75469); assay: Human pregnane X receptor (PXR) small molecule agonists, qHTS assay (AID 1346982); also: nearly all actives have a fitted effect of over 35% in size; also: potency is read from the fitted curve at half-maximal effect
Nuclear receptor subfamily 1 group I member 2 (Homo sapiens), sequence (O75469 whole entry, looked up): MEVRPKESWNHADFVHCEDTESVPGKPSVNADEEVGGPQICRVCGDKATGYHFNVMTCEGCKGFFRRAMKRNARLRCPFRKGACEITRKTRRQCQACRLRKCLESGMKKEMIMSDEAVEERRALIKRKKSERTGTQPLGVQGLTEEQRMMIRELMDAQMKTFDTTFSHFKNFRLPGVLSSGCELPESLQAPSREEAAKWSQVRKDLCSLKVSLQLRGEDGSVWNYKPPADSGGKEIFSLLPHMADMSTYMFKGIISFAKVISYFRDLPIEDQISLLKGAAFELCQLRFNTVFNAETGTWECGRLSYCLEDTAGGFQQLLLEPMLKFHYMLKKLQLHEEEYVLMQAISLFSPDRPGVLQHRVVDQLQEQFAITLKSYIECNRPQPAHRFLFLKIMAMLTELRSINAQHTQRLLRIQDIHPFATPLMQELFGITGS
In short: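 HepG2 PXR-Luc reporter line, 5% charcoal-stripped FBS; 5 hr pre-incubation, compound (DMSO) 24 hr at 37 C/5% CO2; ONE-Glo 30 min RT; luminescence read-out.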

[13] = biological target: Acetylcholinesterase (Homo sapiens) (UniProt P22303); assay: Acetylcholinesterase (AChE) small molecule antagonists: colormetric cell-based qHTS assay (AID 1347395; calls by dose curve; also: nearly all actives have a fitted effect of over 30% in size; also: potency is read from the fitted curve at half-maximal effect)
Acetylcholinesterase (Homo sapiens), sequence (P22303 whole entry, looked up): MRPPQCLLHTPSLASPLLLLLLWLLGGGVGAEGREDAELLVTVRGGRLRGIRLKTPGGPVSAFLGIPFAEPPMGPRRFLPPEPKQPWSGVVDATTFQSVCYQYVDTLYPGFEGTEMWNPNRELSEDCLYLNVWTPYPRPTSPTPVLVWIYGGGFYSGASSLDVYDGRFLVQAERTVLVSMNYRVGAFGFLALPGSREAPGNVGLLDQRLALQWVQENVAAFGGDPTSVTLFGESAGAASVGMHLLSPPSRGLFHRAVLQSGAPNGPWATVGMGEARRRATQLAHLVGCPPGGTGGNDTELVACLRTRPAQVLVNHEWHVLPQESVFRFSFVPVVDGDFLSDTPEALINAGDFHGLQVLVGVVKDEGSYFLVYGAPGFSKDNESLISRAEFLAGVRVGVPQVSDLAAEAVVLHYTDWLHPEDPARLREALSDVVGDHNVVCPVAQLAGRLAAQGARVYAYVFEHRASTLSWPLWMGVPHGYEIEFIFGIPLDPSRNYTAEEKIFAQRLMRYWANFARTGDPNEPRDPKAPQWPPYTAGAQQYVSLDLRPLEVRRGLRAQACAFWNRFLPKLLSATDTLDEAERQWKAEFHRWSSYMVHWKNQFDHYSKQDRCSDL
In short: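 AChE inhibition read colorimetrically via DTNB–thiocholine in SH-SY5Y cells. Compound 30 min, substrate 90 min, both 37 C.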

[14] = qHTS assay to identify small molecule antagonists of the progesterone receptor (PR) signaling pathway - cell viability counter screen (AID 1346798); also: series mostly up to about 92 µM; nearly all actives have a fitted effect of over 50% in size
In short: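 Following a 4 hr attachment, PR-UAS-bla HEK293T cells in charcoal-stripped FBS medium were exposed to compounds with R5020 for 16 hr; CellTiter-Glo was added and luminescence read after 30 min at room temperature.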

[15] = biological target: Thyrotropin-releasing hormone receptor (Homo sapiens) (UniProt P34981); assay: qHTS assay to identify small molecule antagonists of the thyrotropin-releasing hormone receptor (TRHR) signaling pathway (AID 1346877; active = well fitted inhibition curve with a large enough effect in the repeat runs, not every such curve was filed as active; also: series mostly up to about 51 µM)
In short: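 HEK293/TRHR cells, 18 h, 37 °C; Ca2+ dye 2 h; cpd 5 min RT; TRH 1 nM final; fluorescence read 3 min, 1 s intervals; 15 concs, triplicate.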

[16] = qHTS assay to identify small molecule agonists of the progesterone receptor (PR) signaling pathway - cell viability counter screen (AID 1346799; calls by dose curve; also: nearly all actives have a fitted effect of over 45% in size; also: potency is read from the fitted curve at half-maximal effect)
In short: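 Here, 3,000 PR-UAS-bla HEK293T cells per well were treated with compounds for 16 hr after a 6 hr preincubation at 37C and 5% CO2; cell viability is the CellTiter-Glo luminescence signal.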

[17] = biological target: Nuclear receptor subfamily 1 group I member 2 (Rattus norvegicus) (UniProt Q9R1A7); assay: Rat pregnane X receptor (rPXR) activation by small molecules, qHTS assay (AID 1346983); settings: rPXR luciferase reporter cells, One-Glo luminescence, 24 h; max activation: stronger effect = higher value; also: nearly all actives have a fitted effect of over 20% in size
Nuclear receptor subfamily 1 group I member 2 (Rattus norvegicus), sequence (Q9R1A7 whole entry, looked up): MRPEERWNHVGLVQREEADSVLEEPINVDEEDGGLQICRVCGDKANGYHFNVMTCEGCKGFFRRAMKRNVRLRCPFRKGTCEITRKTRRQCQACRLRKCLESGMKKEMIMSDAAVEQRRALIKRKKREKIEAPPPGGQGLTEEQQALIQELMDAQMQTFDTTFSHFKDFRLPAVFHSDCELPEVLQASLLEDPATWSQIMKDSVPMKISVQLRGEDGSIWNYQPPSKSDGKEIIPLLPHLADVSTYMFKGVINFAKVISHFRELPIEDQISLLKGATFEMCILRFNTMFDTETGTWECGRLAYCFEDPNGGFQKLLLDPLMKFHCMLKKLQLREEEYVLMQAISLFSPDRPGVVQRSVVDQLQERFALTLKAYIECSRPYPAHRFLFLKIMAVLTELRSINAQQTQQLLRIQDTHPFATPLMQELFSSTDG
In short: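 Cell-based rPXR luciferase reporter assay, 2,000 cells per well, rested 5hr at 37 C before compound addition in DMSO, then 24 hr at 37 C. One-Glo reagent was added and luminescence read after 30 min at room temperature.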

[18] = biological target: Nuclear receptor subfamily 1 group I member 2 (Homo sapiens) (UniProt O75469); assay: CYP3A4 induction through human pregnane X receptor (PXR) by small molecules, qHTS assay (AID 1346984); also: nearly all actives have a fitted effect of over 40% in size
In short: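 HepG2-derived DPX-2 line carrying PXR plus a CYP3A4-promoter luciferase reporter; cells plated 5 hr, compound-exposed 24 hr at 37C. CYP3A4 activity probed with 3uM (final) Luciferin-IPA for 3hr, then luciferase read after One-Glo.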

[19] = biological target: Nuclear receptor subfamily 1 group I member 2 (Homo sapiens) (UniProt O75469); assay: Human pregnane X receptor (PXR) activation by small molecules, qHTS assay (AID 1346985); also: nearly all actives have a fitted effect of over 40% in size
In short: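 DPX-2 cells (HepG2 co-transfected with a PXR response element and a CYP3A4-promoter luciferase construct) were seeded at 2,000 per well, rested 5 hr at 37C, then exposed to DMSO-dissolved compounds for 24 hr. Activation was read as luciferase luminescence.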

SMILES | Potency [1] | Potency [2] | Potency [3] | Potency [4] | outcome [5] | Potency [6] | Potency [7] | Potency [8] | Potency [9] | Potency [10] | Potency [11] | Potency [12] | Potency [13] | Potency [14] | Potency [15] | Potency [16] | max activation [17] | Potency [18] | Potency [19]
CCNS(=O)(=O)C(F)(F)C(F)(F)C(F)(F)C(F)(F)C(F)(F)C(F)(F)C(F)(F)C(F)(F)F | inactive | inactive | inactive | inactive | inactive | inactive | inactive | inactive | inactive | inactive | inactive | inactive | inactive | – | – | – | – | – | –
CCOP(=S)(OCC)SC(CCl)N1C(=O)c2ccccc2C1=O (centres undefined) | inactive | inactive | inactive | inactive | inactive | inactive | – | inactive | – | inactive | inactive | 4.33 µM (active) | 31.7 µM (active) | inactive | inactive | – | – | – | –
N#CSCc1ccccc1 | inactive | inactive | inactive | inactive | inactive | inactive | inactive | inactive | inactive | inactive | inactive | 43.5 µM (active) | inactive | inactive | inactive | – | – | – | –
CNN | inactive | inactive | inactive | inactive | inactive | – | – | inactive | inactive | – | inactive | – | inactive | inactive | – | inactive | – | – | –
COP(=O)(OC)O/C(=C\Cl)c1cc(Cl)c(Cl)cc1Cl | inactive | inactive | inactive | inactive | inactive | inactive | inactive | – | – | inactive | – | 54.5 µM (active) | – | inactive | inactive | – | – | – | –
Cc1c([N+](=O)[O-])c(C)c([N+](=O)[O-])c(C(C)(C)C)c1[N+](=O)[O-] | inactive | inactive | inactive | inactive | inactive | inactive | inactive | – | – | inactive | inactive | 48.6 µM (active) | inactive | – | inactive | – | – | – | –
CC(C)C(Nc1ccc(C(F)(F)F)cc1Cl)C(=O)OC(C#N)c1cccc(Oc2ccccc2)c1 (centres undefined) | inactive | inactive | inactive | – | inactive | – | inactive | inactive | inactive | inactive | inactive | 13.8 µM (active) | inactive | inactive | – | – | – | – | –
Nc1ccccc1-c1ccccc1 | inactive | inactive | inactive | inactive | inactive | inactive | inactive | inactive | inactive | inactive | inactive | – | inactive | – | – | 30.5 µM (active) | – | – | –
O=[N+]([O-])[O-].[Tl+] | inactive | inactive | inactive | inactive | inactive | – | – | inactive | 61.6 µM (active) | inactive | – | – | – | inactive | – | – | – | – | –
Clc1ccc(C2(Cn3cncn3)OCCO2)c(Cl)c1 | inactive | inactive | inactive | inactive | inactive | inactive | inactive | inactive | inactive | inactive | – | – | – | – | – | – | -0.146% (inactive) | inactive | inactive
CC1(C)[C@H](/C=C2\CCSC2=O)[C@@H]1C(=O)OCc1coc(Cc2ccccc2)c1 | inactive | inactive | inactive | inactive | inactive | inactive | inactive | inactive | 61.1 µM (active) | inactive | inactive | 21.7 µM (active) | inactive | – | inactive | – | – | – | –
CCN(CC)Cc1nccn1-c1ccc([N+](=O)[O-])cc1C(=O)c1ccccc1Cl | inactive | inactive | inactive | inactive | inactive | inactive | – | inactive | inactive | inactive | – | 10.6 µM (active) | inactive | – | inactive | inactive | – | – | –
CC(=O)[O-].CC(=O)[O-].[Co+2] | inactive | inactive | inactive | inactive | inactive | – | inactive | inactive | inactive | inactive | – | – | – | – | – | – | – | – | –
CCCCCCCCCCCCCCn1cc[n+](C)c1 | 15.4 µM (active) and 24.1 µM (active) | inactive | – | 49.1 µM (active) and 38.5 µM (active) and inactive | inactive | – | 12.2 µM (active) and 27 µM (active) | 43.4 µM (active) and inactive | 4.34 µM (active) and 8.54 µM (active) and 61.1 µM (active) | inactive | 61.3 µM (active) and 67.8 µM (active) and 54.4 µM (active) | 3.86 µM (active) and 4.28 µM (active) and 21.7 µM (active) | 63.4 µM (active) and 70.2 µM (active) and inactive | – | – | 30.7 µM (active) and 42.8 µM (active) and inactive | – | – | –
C#CCC1=C(C)C(OC(=O)C2C(C=C(C)C)C2(C)C)CC1=O (centres undefined) | inactive | inactive | inactive | inactive | inactive | inactive | – | inactive | – | inactive | inactive | 10.8 µM (active) | inactive | – | inactive | – | – | – | –
O=S1(=O)OCC2C(CO1)C1(Cl)C(Cl)=C(Cl)C2(Cl)C1(Cl)Cl (centres undefined) | inactive | inactive | inactive | inactive | – | inactive | – | inactive | 48.6 µM (active) | inactive | – | 21.7 µM (active) | inactive | inactive | – | inactive | – | – | –
